In the GenesisPotency data set:
The whole screen tested about 290,000 compounds, of which about 2,100 (0.72%) were called active. Inconclusive results (about 4%) are left out. Calls come from the whole dose curve; as a rule, active = well fitted inhibition curve with a large enough effect; inconclusive = small, poorly fitted or top-dose-only effect, or effect the other way; inactive = flat fitted curve, though single readings scatter. The full list was thinned out, with actives kept by preference.

These molecules were tested against Fructose-bisphosphate aldolase, Giardia intestinalis (strain ATCC 50803 / WB clone C6) (UniProt A8B2U2) (assay: qHTS Assay for Inhibitors of Fructose-1,6-bisphosphate Aldolase from Giardia Lamblia).
Chain of Fructose-bisphosphate aldolase, Giardia intestinalis (strain ATCC 50803 / WB clone C6) (A8B2U2 whole entry, looked up, natural form): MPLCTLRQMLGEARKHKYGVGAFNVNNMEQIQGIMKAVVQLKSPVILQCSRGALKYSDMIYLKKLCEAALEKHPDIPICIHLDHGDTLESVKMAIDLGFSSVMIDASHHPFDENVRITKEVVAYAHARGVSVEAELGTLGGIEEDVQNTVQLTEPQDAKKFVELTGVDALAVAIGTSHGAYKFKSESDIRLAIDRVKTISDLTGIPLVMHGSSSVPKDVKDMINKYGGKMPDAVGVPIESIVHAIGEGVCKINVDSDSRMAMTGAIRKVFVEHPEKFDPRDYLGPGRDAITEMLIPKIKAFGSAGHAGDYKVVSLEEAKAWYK

**Q.** For `N.N.[Cl][Pt][Cl]`, which outcome is on record?
**A.** active
